Reference: the supplement of paper PMC10849652
About 7,900 targets were measured; listed, in parts, are those with a hit and a random draw of the rest. About 0.6% of all pairs of compound and target were hits.

Tests used:
Test in all cases: log2 fold change, soluble protein after heating vs DMSO (PISA); higher = thermal stabilisation; K562 cells, 10 uM, 30 min; active = over 0.2 and 3.5 SD of the protein, either way, in both replicates (recomputed)
[1] = compound: NC(=O)Nc1cc(-c2cccc(F)c2)sc1C(=O)N[C@H]1CCCNC1
In short: (§1)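 Soluble protein was defined as the supernatant after 21,000xg for 90 min. It came from K562 cells at 2×10^6 cells/mL given 10 μM compound for 30 min, heated in aliquots for 3 min across 48°C-58°C, pooled, and extracted in PBS with 0.5% NP-40 at 4°C, and was quantified by TMTpro 16plex LC-MS/MS with equalised channel sums. Thermal stability against control samples, from duplicates, is reported as log2 fold change.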

[2] = compound: NC(=O)c1cnc(N[C@@H]2CCCC[C@@H]2N)nc1Nc1cccc(-n2nccn2)c1
In short: as §1

[3] = compound: NC1(c2ccc(-c3nc4ccn5c(=O)[nH]nc5c4cc3-c3ccccc3)cc2)CCC1
In short: as §1

[4] = compound: NCC(=O)Nc1ccc(-n2nc(C(F)(F)F)cc2-c2ccc3c(ccc4ccccc43)c2)cc1
In short: as §1

entinostat = compound: Nc1ccccc1NC(=O)c1ccc(CNC(=O)OCc2cccnc2)cc1 [entinostat]
In short: as §1

vorinostat = compound: O=C(CCCCCCC(=O)Nc1ccccc1)NO [vorinostat]
In short: as §1

citarinostat = compound: O=C(CCCCCCNC(=O)c1cnc(N(c2ccccc2)c2ccccc2Cl)nc1)NO [citarinostat]
In short: as §1

silmitasertib = compound: O=C(O)c1ccc2c(c1)nc(Nc1cccc(Cl)c1)c1ccncc12 [silmitasertib]
In short: as §1

[5] = compound: O=C1NC(=O)C(c2cnc3ccccn23)=C1c1cn2c3c(cc(F)cc13)CN(C(=O)N1CCCCC1)CC2
In short: as §1

[6] = compound: c1cc(OCCN2CCCCC2)cc(-c2n[nH]c3ccc(-c4nnc[nH]4)cc23)c1
In short: as §1

entospletinib = compound: c1cn2cc(-c3ccc4cn[nH]c4c3)nc(Nc3ccc(N4CCOCC4)cc3)c2n1 [entospletinib]
In short: as §1

Measured: log2 fold change

TXN2 (UniProt Q99757)
Sequence of UniProt Q99757 (Q99757 whole entry, looked up): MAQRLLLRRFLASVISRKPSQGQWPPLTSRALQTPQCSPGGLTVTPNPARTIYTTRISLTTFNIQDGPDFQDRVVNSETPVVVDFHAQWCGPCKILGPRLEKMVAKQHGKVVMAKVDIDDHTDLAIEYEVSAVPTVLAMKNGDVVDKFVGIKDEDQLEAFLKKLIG
inactive: [1] -0.039 | [2] -0.009 | [3] 0.088 | [4] 0.049 | entinostat 0.023 | vorinostat -0.072 | citarinostat 0.054 | silmitasertib -0.072 | [5] -0.09 | [6] -0.036 | entospletinib 0

VPS11 (UniProt Q9H270)
Sequence of UniProt Q9H270 (Q9H270 whole entry, looked up): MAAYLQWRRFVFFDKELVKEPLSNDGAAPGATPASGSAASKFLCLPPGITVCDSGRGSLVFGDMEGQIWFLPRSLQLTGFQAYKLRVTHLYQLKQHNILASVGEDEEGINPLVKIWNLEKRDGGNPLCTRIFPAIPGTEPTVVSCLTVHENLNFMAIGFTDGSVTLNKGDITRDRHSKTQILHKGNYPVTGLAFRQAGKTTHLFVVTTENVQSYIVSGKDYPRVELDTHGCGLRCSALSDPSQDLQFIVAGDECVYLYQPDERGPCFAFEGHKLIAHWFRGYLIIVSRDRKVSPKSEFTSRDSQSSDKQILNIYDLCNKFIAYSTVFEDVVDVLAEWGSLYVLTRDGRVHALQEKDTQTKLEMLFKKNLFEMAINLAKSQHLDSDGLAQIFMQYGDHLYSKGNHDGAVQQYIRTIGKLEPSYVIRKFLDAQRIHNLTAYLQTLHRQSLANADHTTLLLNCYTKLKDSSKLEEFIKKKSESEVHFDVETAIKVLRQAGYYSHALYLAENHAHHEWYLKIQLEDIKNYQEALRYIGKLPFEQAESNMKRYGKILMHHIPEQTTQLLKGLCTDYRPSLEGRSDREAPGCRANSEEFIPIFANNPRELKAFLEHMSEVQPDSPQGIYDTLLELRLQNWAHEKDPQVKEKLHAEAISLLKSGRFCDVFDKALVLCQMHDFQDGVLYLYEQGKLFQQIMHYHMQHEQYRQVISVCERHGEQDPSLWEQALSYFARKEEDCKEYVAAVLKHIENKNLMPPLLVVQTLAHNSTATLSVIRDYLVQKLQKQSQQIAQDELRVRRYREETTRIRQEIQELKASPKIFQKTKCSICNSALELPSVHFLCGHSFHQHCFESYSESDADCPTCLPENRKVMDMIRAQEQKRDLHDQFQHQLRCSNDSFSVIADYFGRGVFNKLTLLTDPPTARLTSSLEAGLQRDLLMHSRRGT
inactive: [1] -0.012 | [2] -0.053 | [3] -0.159 | [4] -0.028 | entinostat 0.015 | vorinostat 0.145 | citarinostat 0.065 | silmitasertib 0.025 | [5] 0.024 | [6] 0.084 | entospletinib 0.04

VPS33B (UniProt Q9H267)
inactive: [1] -0.013 | [2] -0.154 | [3] -0.118 | [4] -0.018 | entinostat 0.094 | vorinostat 0.072 | citarinostat 0.076 | silmitasertib -0.011 | [5] 0.017 | [6] -0.057 | entospletinib 0.008

UBAP2L isoform 1 (UniProt Q14157)
inactive: [1] 0.071 | [2] 0.076 | [3] -0.064 | [4] 0.039 | entinostat -0.043 | vorinostat 0.041 | citarinostat -0.022 | silmitasertib -0.031 | [5] -0.012 | [6] 0.03 | entospletinib -0.065

WASHC2C, A0A096LPC5
Sequence of WASHC2C, A0A096LPC5 (A0A096LPC5 whole entry, looked up): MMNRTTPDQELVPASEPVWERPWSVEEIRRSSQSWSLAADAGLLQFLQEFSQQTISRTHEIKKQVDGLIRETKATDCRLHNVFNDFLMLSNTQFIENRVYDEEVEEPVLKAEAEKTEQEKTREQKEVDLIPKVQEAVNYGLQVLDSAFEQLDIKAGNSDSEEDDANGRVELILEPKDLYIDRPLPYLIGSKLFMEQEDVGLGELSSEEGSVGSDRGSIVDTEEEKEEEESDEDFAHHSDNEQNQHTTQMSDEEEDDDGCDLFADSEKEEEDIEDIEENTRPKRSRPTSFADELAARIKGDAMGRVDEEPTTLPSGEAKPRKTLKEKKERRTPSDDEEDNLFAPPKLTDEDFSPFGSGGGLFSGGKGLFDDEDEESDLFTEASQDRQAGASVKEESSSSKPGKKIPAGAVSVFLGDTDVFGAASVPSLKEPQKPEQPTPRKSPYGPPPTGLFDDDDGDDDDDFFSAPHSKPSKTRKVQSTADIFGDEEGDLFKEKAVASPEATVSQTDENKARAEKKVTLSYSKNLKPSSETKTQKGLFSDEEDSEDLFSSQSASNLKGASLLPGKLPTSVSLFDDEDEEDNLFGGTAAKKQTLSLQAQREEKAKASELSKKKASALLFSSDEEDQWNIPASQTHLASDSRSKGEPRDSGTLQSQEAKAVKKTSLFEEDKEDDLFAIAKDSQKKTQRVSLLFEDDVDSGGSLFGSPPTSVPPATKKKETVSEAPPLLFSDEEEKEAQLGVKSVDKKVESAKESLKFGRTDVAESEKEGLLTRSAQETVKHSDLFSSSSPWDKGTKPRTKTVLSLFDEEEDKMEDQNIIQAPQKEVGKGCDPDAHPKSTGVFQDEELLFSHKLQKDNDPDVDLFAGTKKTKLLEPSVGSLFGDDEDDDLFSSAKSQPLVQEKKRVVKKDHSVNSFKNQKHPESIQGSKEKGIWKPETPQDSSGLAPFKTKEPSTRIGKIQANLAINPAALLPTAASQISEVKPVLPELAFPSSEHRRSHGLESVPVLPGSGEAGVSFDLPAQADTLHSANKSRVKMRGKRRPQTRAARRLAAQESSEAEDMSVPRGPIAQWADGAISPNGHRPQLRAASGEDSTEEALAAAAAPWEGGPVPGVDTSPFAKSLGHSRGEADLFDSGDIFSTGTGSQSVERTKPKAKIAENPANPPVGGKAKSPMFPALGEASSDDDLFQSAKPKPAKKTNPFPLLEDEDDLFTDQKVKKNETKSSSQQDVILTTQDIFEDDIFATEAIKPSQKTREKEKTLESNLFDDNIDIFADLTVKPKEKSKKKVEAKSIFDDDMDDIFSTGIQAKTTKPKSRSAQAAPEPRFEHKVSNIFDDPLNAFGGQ
inactive: [1] -0.084 | [2] -0.208 | [3] -0.06 | [4] -0.058 | entinostat -0.015 | vorinostat -0.209 | citarinostat -0.113 | silmitasertib 0.361 | [5] 0.001 | [6] -0.151 | entospletinib 0.085

TMTC3 (UniProt Q6ZXV5)
inactive: [1] -0.028 | [2] -0.113 | [3] -0.135 | [4] -0.097 | entinostat -0.046 | vorinostat 0.025 | citarinostat 0.005 | silmitasertib 0.025 | [5] -0.037 | [6] -0.089 | entospletinib 0.007

WDR11 (UniProt Q9BZH6)
inactive: [1] 0.039 | [2] -0.164 | [3] -0.087 | [4] -0.192 | entinostat -0.024 | vorinostat -0.007 | citarinostat -0.067 | silmitasertib -0.025 | [5] -0.016 | [6] -0.036 | entospletinib -0.403

TRIP10 (UniProt Q15642)
Sequence of UniProt Q15642 (Q15642 whole entry, looked up): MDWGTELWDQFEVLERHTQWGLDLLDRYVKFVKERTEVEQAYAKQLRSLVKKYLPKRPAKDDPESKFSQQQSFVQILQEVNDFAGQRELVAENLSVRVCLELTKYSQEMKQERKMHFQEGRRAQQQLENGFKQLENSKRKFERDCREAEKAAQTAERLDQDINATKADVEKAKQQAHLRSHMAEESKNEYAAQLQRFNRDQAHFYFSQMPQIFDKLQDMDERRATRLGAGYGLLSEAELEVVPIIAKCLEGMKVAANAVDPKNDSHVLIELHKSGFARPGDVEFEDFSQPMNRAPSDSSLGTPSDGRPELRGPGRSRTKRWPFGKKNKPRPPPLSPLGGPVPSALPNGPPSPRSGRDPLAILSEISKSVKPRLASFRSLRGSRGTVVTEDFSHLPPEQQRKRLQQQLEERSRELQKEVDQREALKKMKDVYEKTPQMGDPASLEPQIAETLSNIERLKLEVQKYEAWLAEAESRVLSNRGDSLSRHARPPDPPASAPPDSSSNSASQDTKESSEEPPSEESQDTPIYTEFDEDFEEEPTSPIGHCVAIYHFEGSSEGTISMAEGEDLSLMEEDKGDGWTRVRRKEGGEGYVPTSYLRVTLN
inactive: [1] -0.003 | [2] -0.055 | [3] -0.129 | [4] -0.011 | entinostat 0.019 | vorinostat -0.063 | citarinostat 0 | silmitasertib 0.046 | [5] -0.207 | [6] -0.014 | entospletinib 0.061

VRK2 (UniProt Q86Y07)
Sequence of UniProt Q86Y07 (Q86Y07 whole entry, looked up): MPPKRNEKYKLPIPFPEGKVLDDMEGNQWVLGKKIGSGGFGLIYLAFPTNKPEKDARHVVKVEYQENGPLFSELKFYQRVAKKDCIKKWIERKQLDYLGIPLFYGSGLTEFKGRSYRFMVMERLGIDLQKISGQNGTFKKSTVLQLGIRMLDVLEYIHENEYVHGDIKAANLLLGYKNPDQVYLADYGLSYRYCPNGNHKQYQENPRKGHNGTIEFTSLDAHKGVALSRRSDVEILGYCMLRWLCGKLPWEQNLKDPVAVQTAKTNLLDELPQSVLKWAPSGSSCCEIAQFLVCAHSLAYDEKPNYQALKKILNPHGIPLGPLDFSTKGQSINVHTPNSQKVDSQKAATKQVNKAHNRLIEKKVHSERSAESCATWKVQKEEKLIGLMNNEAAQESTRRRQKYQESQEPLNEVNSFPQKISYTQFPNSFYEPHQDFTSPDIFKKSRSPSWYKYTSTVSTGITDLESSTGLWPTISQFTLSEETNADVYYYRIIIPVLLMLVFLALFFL
inactive: [1] 0.023 | [2] 0.04 | [3] -0.111 | [4] -0.025 | entinostat 0.032 | vorinostat 0.02 | citarinostat 0.008 | silmitasertib 0 | [5] 0.06 | [6] 0.001 | entospletinib -0.078

WASHC2A (UniProt Q641Q2)
Sequence of UniProt Q641Q2 (Q641Q2 whole entry, looked up): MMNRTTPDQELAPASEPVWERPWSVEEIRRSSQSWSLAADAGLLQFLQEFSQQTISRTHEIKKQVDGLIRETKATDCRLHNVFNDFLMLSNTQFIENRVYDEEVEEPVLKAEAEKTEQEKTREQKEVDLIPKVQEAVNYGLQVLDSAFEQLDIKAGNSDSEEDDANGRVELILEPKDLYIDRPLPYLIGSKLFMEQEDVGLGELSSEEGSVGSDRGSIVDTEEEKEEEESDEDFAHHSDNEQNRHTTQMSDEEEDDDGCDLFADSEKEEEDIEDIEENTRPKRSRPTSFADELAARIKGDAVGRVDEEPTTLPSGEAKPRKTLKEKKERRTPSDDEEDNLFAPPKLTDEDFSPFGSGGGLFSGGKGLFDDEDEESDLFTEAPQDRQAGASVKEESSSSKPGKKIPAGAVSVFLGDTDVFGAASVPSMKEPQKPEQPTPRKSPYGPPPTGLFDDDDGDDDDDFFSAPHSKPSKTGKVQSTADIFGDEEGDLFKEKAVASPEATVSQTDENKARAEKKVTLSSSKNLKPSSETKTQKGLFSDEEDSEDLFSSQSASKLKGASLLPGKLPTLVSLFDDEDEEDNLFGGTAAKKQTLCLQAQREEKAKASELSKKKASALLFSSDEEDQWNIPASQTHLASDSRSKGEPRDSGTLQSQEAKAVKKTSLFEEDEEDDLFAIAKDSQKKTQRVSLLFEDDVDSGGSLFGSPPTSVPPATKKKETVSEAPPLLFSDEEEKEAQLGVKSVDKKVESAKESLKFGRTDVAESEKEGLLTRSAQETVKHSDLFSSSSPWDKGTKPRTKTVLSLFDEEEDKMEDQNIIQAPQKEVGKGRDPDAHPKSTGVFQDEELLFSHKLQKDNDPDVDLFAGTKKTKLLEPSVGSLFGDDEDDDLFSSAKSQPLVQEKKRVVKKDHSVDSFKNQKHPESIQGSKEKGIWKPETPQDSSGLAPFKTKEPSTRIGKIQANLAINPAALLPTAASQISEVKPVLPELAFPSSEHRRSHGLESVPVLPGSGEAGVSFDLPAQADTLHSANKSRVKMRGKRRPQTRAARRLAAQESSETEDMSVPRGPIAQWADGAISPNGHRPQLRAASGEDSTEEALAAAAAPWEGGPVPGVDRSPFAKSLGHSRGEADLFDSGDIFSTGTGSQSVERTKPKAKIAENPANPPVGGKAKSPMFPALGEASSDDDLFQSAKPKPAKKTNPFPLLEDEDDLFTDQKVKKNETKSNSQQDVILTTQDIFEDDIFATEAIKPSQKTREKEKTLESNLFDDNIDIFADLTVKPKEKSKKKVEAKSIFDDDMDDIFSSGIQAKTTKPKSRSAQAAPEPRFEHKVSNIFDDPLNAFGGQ
inactive: [1] -0.013 | [2] -0.012 | [3] -0.159 | [4] 0.021 | entinostat -0.038 | vorinostat 0.024 | citarinostat -0.035 | silmitasertib 0.072 | [5] 0.016 | [6] -0.056 | entospletinib 0.03

VAMP7 (UniProt P51809)
inactive: [1] -0.029 | [2] 0.001 | [3] -0.176 | [4] -0.069 | entinostat 0.009 | vorinostat 0.025 | citarinostat 0.086 | silmitasertib 0.027 | [5] -0.058 | [6] 0.026 | entospletinib -0.032
